Hits are enriched below; roughly 1.6% of the tested compounds scored in any of these assays.
Vif inh: inhibitors of HIV Vif; HEK293T cells, Vif self-association by quenched fluorescence, imaging, 24 h; inhibition, % at 7.49 µM; 340,000 tested, 0.35% active; AID 602346; in the data active = inhibition above about 50%, passing the limit was not always enough; inconclusive = no clear call, values can overlap the other calls; inactive = below about 31%
RAD54 branch: RAD54 (human) branch migration inhibition; RAD54 Holliday junction branch migration, FAM/BHQ fluorescence; inhibition, % at 10.4 µM; 360,000 tested, 0.14% active; AID 602329;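 active = mean normalized replicate activity at least 40 and at least half of replicates scoring 40 or more; inconclusive = only one of the two criteria met; inactive = mean below 40 and under half of replicates reaching 40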;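 also: 0% = median of neutral control wells and 100% = median of positive control wells; inhibitors cause a drop in the FAM fluorescence signal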
ABCB6 inh 2: human ABCB6 transporter inhibition | K562-ABCB6 porphyrin accumulation, flow cytometry, 1 h; active compounds read low | fluorescence ratio to DMSO, % at 10 µM | 360,000 tested, 0.19% active;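 active = fluorescence ratio to DMSO below 75%, the collection mean minus 3 SD; inconclusive = too few cells collected in the well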;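 also: signal is porphyrin accumulated inside mitochondria; 100% equals median channel fluorescence of DMSO control wells; lower ratio means ABCB6 inhibition with less porphyrin fluorescence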
Target sequence (Q9NP58 whole entry, looked up): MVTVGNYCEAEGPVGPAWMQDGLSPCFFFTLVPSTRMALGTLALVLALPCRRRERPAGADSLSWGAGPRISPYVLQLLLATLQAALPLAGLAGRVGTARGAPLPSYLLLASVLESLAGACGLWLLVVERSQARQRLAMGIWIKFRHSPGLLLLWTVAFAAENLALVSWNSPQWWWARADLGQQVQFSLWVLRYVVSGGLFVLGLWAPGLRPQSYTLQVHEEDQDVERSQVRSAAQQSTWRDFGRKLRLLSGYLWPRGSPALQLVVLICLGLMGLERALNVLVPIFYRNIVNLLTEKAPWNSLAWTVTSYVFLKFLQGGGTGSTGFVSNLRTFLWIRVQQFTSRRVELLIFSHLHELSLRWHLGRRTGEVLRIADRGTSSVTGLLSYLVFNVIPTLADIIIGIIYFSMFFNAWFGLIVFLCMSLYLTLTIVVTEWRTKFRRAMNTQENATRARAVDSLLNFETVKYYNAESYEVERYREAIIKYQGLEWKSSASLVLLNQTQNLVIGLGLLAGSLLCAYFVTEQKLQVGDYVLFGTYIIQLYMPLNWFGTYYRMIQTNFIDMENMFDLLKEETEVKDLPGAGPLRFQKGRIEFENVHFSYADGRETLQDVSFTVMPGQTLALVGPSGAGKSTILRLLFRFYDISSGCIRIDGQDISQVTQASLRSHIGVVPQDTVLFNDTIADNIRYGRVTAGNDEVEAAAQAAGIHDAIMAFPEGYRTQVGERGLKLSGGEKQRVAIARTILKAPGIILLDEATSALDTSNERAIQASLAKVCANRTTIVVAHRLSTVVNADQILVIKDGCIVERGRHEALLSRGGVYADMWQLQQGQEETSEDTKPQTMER
Glyco luc inh: blocks N-linked glycosylation in D54 reporter cells | D54 ERlucT glycosylation luciferase reporter, 24 h; percent of 100 nM tunicamycin response | reporter increase, % at 12.5 µM | 360,000 tested, 0.23% active | AID 588692;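 active = mean luciferase reporter signal, scaled so untreated is 0 and the glycosylation-blocking control 100, at or above a set limit in every replicate; inconclusive = mean reaches the limit but not every replicate does; inactive = mean below the limit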;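 also: luciferase carries N-glycosylation sites so blocking glycosylation raises the light; 0% = median of neutral control wells and 100% = median of 100 nM tunicamycin wells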
Myeloid diff MLP: myeloid differentiation induction | ER-HoxA9 myeloid progenitors, lysozyme-GFP differentiation, flow cytometry | calls only at 10 µM | 360,000 tested, 1% active | AID 624256;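 active = normalized GFP-positive differentiation at or above the plate's own cutoff, the solvent-only control mean plus 3 SD; inconclusive = no clear call, values can overlap the other calls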;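 also: cells exposed to compound for four days before flow analysis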
* = called active by the depositor; i = inactive; ? = inconclusive; nt = no result shown; + = active, no number.

SMILES	Vif inh	RAD54 branch	ABCB6 inh 2	Glyco luc inh	Myeloid diff MLP
O=C(C[C@H]1CC[C@H]2[C@@H](COC[C@H](O)CN2Cc2nccs2)O1)NCc1ccc(F)cc1	nt	3.7	nt	nt	nt
Cc1ccc(/C=N/NC(=O)Cn2nnc(N)n2)cc1	23.6	nt	105.0	1.0	i
CCCCN1Cc2ccccc2Oc2cc(Br)ccc2S1(=O)=O	-3.3	-1.4	97.0	-2.1	+
CC(=O)N1Cc2ccccc2CC1C(=O)N1CCN(c2ccccc2)CC1 (stereo unspecified)	13.0	5.0	105.0	0.3	i
COc1ccc(N2CC(C(=O)Nc3nnc(SCC(=O)NCc4ccco4)s3)CC2=O)cc1 (stereo unspecified)	-8.3	-11.1	99.0	0.6	+
COc1ccccc1Nc1nc(Cl)c(C=O)s1	-0.5	11.7	238.0	-4.8	+
C=CCn1c(SCC(=O)c2ccc(O)c(O)c2)nnc1-c1ccccc1OC	53.6*	11.0	101.0	-4.0	i
CCCCCOc1ccc(Br)cc1/C(C)=N/NC1=NCCN1	75.3*	27.3	85.0	-6.9	?
CO[C@@H]1CN(C)C(=O)c2ccc(NC(=O)c3cnccn3)cc2OC[C@@H](C)N(C)C[C@H]1C	nt	-4.5	nt	nt	nt
CCOc1cc(/C=C/C(=O)c2ccc3c(c2)OCCO3)ccc1OCC(=O)N(C)C	-3.2	-2.9	99.0	?	+
COc1cc(NCc2ccccc2)c2ncn(C(C)C)c2c1	-13.1	-1.1	98.0	-1.5	i
COc1cc(/C=N/NC(=O)CSc2cc(C)c(Br)cc2C)ccc1O	-2.9	-4.1	94.0	-1.2	i
C[C@H](CO)N1C[C@H](C)[C@@H](CN(C)C(=O)C2CC2)Oc2cc(-c3ccccc3F)ccc2S1(=O)=O	nt	3.4	nt	nt	nt
CSc1nnc(N2C(=O)C(O)=C(C(=O)c3ccco3)C2c2ccccc2)s1 (stereo unspecified)	-3.5	-11.0	107.0	0.7	i
Cc1ccc(C(=O)OCC(=O)NC(C)C)cc1S(=O)(=O)N1CCOCC1	3.7	-11.0	99.0	2.2	i
C[C@H](CO)N1C[C@H](C)[C@@H](CN(C)S(=O)(=O)c2cccs2)Oc2ccc(NS(=O)(=O)c3cn(C)cn3)cc2CC1=O	nt	-3.6	nt	nt	nt
CCCCNC(=S)Nc1ccc2nc(N3CCN(CC)CC3)cc(C)c2c1	-1.8	30.4	96.0	-6.0	i
C[C@@H]1CN([C@H](C)CO)C(=O)c2cc(NC(=O)Nc3ccccc3)ccc2O[C@@H](C)CCCCO[C@H]1CN(C)S(=O)(=O)c1cn(C)cn1	nt	-3.0	nt	nt	nt
CN1CCN(c2nc3c(c(=O)[nH]c(=O)n3C)n2Cc2cccc(Br)c2)CC1	8.5	-5.2	99.0	2.1	i
CCN(CC)c1ccc(/C=N/N=C(c2ccccc2)c2ccccc2)c(O)c1	1.3	nt	110.0	-14.2	+
Cc1sc(NC(=S)NC(=O)CCc2ccccc2)c(C(N)=O)c1C	125.1*	nt	97.0	18.5	nt
C(=N\Nc1nc2ccccc2[nH]1)/c1ccc2ncccc2c1	32.6	-4.7	101.0	44.7*	+
C[C@@H]1CN([C@H](C)CO)S(=O)(=O)c2ccc(C#CCC3CCCC3)cc2O[C@@H]1CN(C)C	nt	9.9	nt	nt	nt
CC(=O)c1c(O)c(C)c(-c2ccccc2)n(-c2ccccc2)c1=O	-13.8	-2.9	107.0	0.3	i
NC(=O)CC(NC(=O)c1ccc(Br)cc1)c1ccc(N2CCCCCCC2)c([N+](=O)[O-])c1 (stereo unspecified)	-1.2	5.3	94.0	42.8*	i
SMILES	Vif inh	RAD54 branch	ABCB6 inh 2	Glyco luc inh	Myeloid diff MLP
COc1ccccc1CCc1nnc(N)s1	9.5	-0.1	89.0	1.7	i
S=C1NC2=C(CCCC2=C2SCCS2)C(c2ccccc2)N1 (stereo unspecified)	10.0	nt	104.0	414.5*	i
O=C(CSc1nc2ccccc2c(=O)n1-c1ccc(F)cc1)Nc1ccc2c(c1)CCC2	3.2	nt	105.0	-13.1	i
COc1ccc(C(C)(O)c2nc(-c3ccncc3)cs2)cc1 (stereo unspecified)	-4.8	11.9	100.0	17.8	+
Cc1ccc(-c2ccc3c(c2)O[C@@H](CN(C)C(=O)Nc2ccccc2)[C@@H](C)CN([C@@H](C)CO)S3(=O)=O)cc1	nt	12.2	nt	nt	nt
O=C(O)c1ccc(N=Cc2nc(-c3ccco3)oc2O)cc1	-1.6	nt	100.0	0.1	i
CCOC(=O)c1cc2[nH]c3ccccc3c2[n+](-c2ccc([N+](=O)[O-])cc2)c1N	-2.4	nt	98.0	46.1*	i
CCC(=O)N[C@H]1CC[C@@H](CCn2cc(CN(C)C)nn2)O[C@@H]1CO	nt	6.9	nt	nt	nt
COc1cc(N2CCCC2)c(OC)cc1/C=C1/NC(=S)NC1=O	nt	nt	482.0	-1.3	+
Cc1nc(NCc2ccccn2)c2c3c(sc2n1)CCCC3	-2.0	nt	132.0	-0.8	+
C[C@H]1CCCCO[C@@H](CN(C)S(=O)(=O)c2cn(C)cn2)[C@@H](C)CN([C@@H](C)CO)C(=O)c2cc(NC(=O)Nc3ccccc3)ccc2O1	nt	4.2	nt	nt	nt
O=C(COc1ccc(S(=O)(=O)NC2CCCCC2)cc1Cl)NCC1CCCO1 (stereo unspecified)	28.0	-8.4	97.0	-0.7	i
CCCCCCCN1C(Nc2ccccc2)=NC[C@@H]1CC(C)C	-1.7	11.1	97.0	-5.5	+
CC(=O)c1cccc(OCc2cc(C(=O)N3C[C@H]4CC[C@H]3C4)no2)c1	-4.2	1.1	105.0	1.2	+
O=C(CCS(=O)(=O)c1ccccc1)Nc1nc(-c2ccc(F)cc2)cs1	-1.1	nt	99.0	-5.6	+
C[C@H](NC(=O)[C@@H]1[C@@H](CO)[C@@H]2Cn3c(cccc3=O)[C@H]1N2C(=O)C1CCCC1)c1ccccc1	nt	-5.0	nt	nt	nt
CC(C)n1c(SCC(=O)N2c3ccccc3Sc3ccccc32)nc2c1c(=O)n(C)c(=O)n2C	10.4	-5.0	96.0	-7.8	+
CSc1nsc(/C=C/Nc2ccc(F)cc2)c1C#N	nt	nt	122.0	-0.6	+
O=C(COC(=O)c1cc(S(=O)(=O)N2CCOCC2)ccc1F)c1ccc[nH]1	53.3*	5.0	100.0	2.6	i
COc1cccc(-c2cnc3c(c2)C(=O)N([C@@H](C)CO)C[C@H](C)[C@@H](CN(C)C(=O)CN(C)C)O3)c1	nt	8.8	nt	nt	nt
O=C(N[C@@H]1CC[C@@H](CC(=O)N2CCc3ccccc3C2)O[C@@H]1CO)C1CC1	nt	-3.3	nt	nt	nt
O=C(N[C@H]1CC[C@@H](CCn2cc(C3(O)CCCC3)nn2)O[C@H]1CO)c1ccccc1F	nt	-4.2	nt	nt	nt
CC(C)(C)C(=O)NC(=S)NNC(=O)c1ccncc1	7.1	-1.9	107.0	3.3	i
COc1ccc(OC)c(-c2nn(-c3ccccc3)cc2C(=O)NCC(c2ccco2)N2CCCC2)c1 (stereo unspecified)	54.5*	2.2	103.0	-3.0	i
CN(C(=O)c1ccc(NC(=O)Cc2ccc(NC(=O)C3CCCN(C(=O)C4CCCC4)C3)cc2)cc1)C1CC1 (stereo unspecified)	-3.1	-13.2	100.0	-1.1	+
